Compound activity: PubChem BioAssay, National Center for Advancing Translational Sciences (NCATS)
Shown are actives, neighbours in structure and some others; about 17% of the full set was active somewhere.
HepG2 viability: counter-screen for TGF-b inhibitors: cytotoxicity in HepG2 cells | HepG2 CAGA-GFP viability, ATP luminescence, 18 h | Potency, µM (highest dose often 46.1 µM), for inactives: at the highest dose activity change, negative = cytotoxicity, most hits filed as cytotoxic | actives 0.76% (n = 410,000) | AID 588856
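HepG2 CAGA-GFP cells (1000/well, DMEM with 1% FBS) received compound, then TGF-beta at 500 pg/mL final, and were incubated 18 hours at 37 degrees C. Viability was read by CellTiter-Glo luminescence. Media-only wells were set as complete cell-killing and DMSO as no toxicity.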
TDP1 cell CPT: growth inhibition of DT40 Tdp1-/-;hTDP1 cells with camptothecin (screen for TDP1 inhibitors); chicken DT40 Tdp1-/-;hTDP1 cells + 20 nM CPT, ATP luminescence, 48 h; Potency, µM (series often up to 46.2 µM), for the others: at the highest dose activity change, negative = growth inhibition, hits mostly inhibitors; actives 12% (n = 420,000); note: % is set by controls: 0 for no effect and ±100 for the full control effect; nearly all actives have a fitted effect of over 55% in size
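Cell growth measured by CellTiter-Glo luminescence after a minimum 48 h, 37 C compound exposure with 20 nM CPT in Tdp1-knockout DT40 cells stably expressing hTDP1, seeded 400/well; qHTS titration format.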
ATXN viability: reduces viability in counter-screen for ATXN expression inhibitors | S2 cells (HEK-293 line with an ATXN2-luciferase reporter) viability, CellTiter-Fluor protease fluorescence, 24 h | actives 0.49% (n = 400,000) | AID 651635 | Potency, µM (titrated, usually from 56.7 µM), hits mostly cytotoxic; note: nearly all actives have a fitted effect of over 40% in size
ATXN2 expr inh: inhibitors of ATXN2 expression. HEK-293 ATXN2-luciferase reporter, luminescence, 24 h. Potency, µM (doses to about 57 µM), inactives show top-dose activity change, negative = inhibition, usual class: inhibitors. actives 0.72% (n = 360,000); note: % is set by controls: 0 for no effect and ±100 for the full control effect; nearly all actives have a fitted effect of over 55% in size
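qHTS (up to 57 uM final) was run with 24 h compound exposure of reporter cells at 37 °C. Each well was multiplexed: SteadyGlo luminescence measured ATXN2-luciferase expression after a fluorogenic Gly-Phe-AFC viability readout (25 uM final).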
TGFb SMAD3 inh: blocks TGF-b signaling; HepG2 CAGA-GFP TGF-b/SMAD3 reporter, GFP fluorescence, 18 h; TGF-beta stimulated, 500 pg/mL final; Potency, µM (highest dose often 46.1 µM), for inactives: at the top dose activity, negative = inhibition, most hits filed as inhibitors; actives 1.2% (n = 410,000); note: % is set by controls: 0 for no effect and ±100 for the full control effect; nearly all actives have a fitted effect of over 65% in size
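Read-out: total well GFP (ex488/em500-530) summed from mean per-cell fluorescence. Cells: HEPG2 CAGA-GFP, 1% FBS DMEM, 18 h at 37 degrees C with 500 pg/mL final TGF-beta. Unstimulated wells served as the full-inhibition control; stimulated DMSO wells = 0%.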
TDP1 cell noCPT: qHTS for Inhibitors of human tyrosyl-DNA phosphodiesterase 1 (TDP1): qHTS in cells in absence of CPT. Potency, µM (series often up to 46.2 µM), for inactives: at the highest dose activity change, negative = growth inhibition, usual class: inhibitors. DT40 Tdp1-/- hTDP1 cells, no CPT, ATP luminescence, 48 h. actives 15% (n = 420,000). AID 686978, 2013; note: % is set by controls: 0 for no effect and ±100 for the full control effect; nearly all actives have a fitted effect of over 55% in size
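DT40 Tdp1-/-;hTDP1 cells, no CPT (DMSO vehicle only), 400 cells/well; compounds pin-transferred; ≥48 hr, 37 °C; CellTiter-Glo 30 min RT dark, luminescence read.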
Active calls of the source: *; i = inactive; u = inconclusive; x = not tested or not shown; [ ] = another dose, or the depositor's remark. Calls come from the whole dose curve; as a rule, active = well fitted curve in the direction sought with a large enough effect; inconclusive = small, poorly fitted or top-dose-only effect, or another doubt; inactive = no such curve, though single readings can be large; an effect the other way counts as inactive or inconclusive. Potency is the fitted concentration of half-maximal effect.

SMILES	HepG2 viability	TDP1 cell CPT	ATXN viability	ATXN2 expr inh	TGFb SMAD3 inh	TDP1 cell noCPT
COc1cccc(CNC(=O)C2CCCN(c3nnc(-n4c(C)ccc4C)s3)C2)c1OC (stereo not given)	-14.9%	u	i	6.1%	-47.4%	u
Cc1cccc(NC(=O)CSc2nnc(-c3cc(C)[nH]n3)n2N)c1	0.8%	-2.3%	i	2.2%	3.1%	24.4%
CC1=C(C(=O)OCC2CCCCC2)C(c2ccccc2F)CC(=O)N1 (stereo not given)	-38.4%	u	i	-2.6%	u	u
N#Cc1c(/N=C/c2cc3ccccc3s2)sc2c1CCC2	-29.0%	u	i	26.7%	-4.4%	23.1µM*
O=S(=O)(c1ccc(Cl)cc1)N1CCC(c2nc3ccccc3[nH]2)CC1	-47.4%	u	i	-10.6%	u	11.6µM*
O=C(Nc1cccc([N+](=O)[O-])c1)c1ccc2ccccc2c1O	-30.7%	23.1µM*	i	-38.3%	u	14.6µM*
CCC(=O)Nc1nc2cc(OC)ccc2s1	-25.1%	u	i	13.8%	-4.2%	18.4µM*
C=CCn1cccc(/C=C/C(=O)c2ccc(C(C)(C)C)cc2)c1=S	-108.4%	7.31µM*	x	25.1µM*	u	7.31µM*
Cc1ccc2nc(-c3cccnc3)c(NC3CCCCC3)n2c1	5.4%	u	i	-9.5%	-3.6%	u
CCn1cc(C(=O)NCc2ccc(Cl)cc2)c(=O)c2cc(S(=O)(=O)N3CCOCC3)ccc21	-0.1%	20.6µM*	i	-4.1%	-0.6%	23.1µM*
O=C(C1CCN(S(=O)(=O)c2cccnc2)CC1)N1CCN(c2ccccc2Cl)CC1	-1.9%	u	i	-7.8%	2.4%	20.6µM*
OC(c1ccccc1)(c1nc(-c2ccc3ccccc3c2)cs1)C(F)(F)F (stereo not given)	-98.7%	20.6µM*	i	u	u	u
Cc1csc(SCC(=O)Nc2ccccc2C)n1	-4.0%	0.8%	u	-8.0%	-7.3%	-7.5%
COc1ccc2[nH]c3c(NCCCOC(C)C)ncnc3c2c1	-28.5%	u	u	-10.5%	-6.3%	u
CCn1c2ccc(C)cc2c2nnc(SCCN3CCCCC3)nc21	-22.3%	u	i	-18.8%	-6.7%	16.4µM*
COC(=O)Cc1ccc(NC(=S)NCCSc2ccc(Cl)cc2)cc1	-37.6%	u	i	-26.9%	-11.4%	20.6µM*
c1ccc(-c2cc3c(N4CCOCC4)ncnc3s2)cc1	-30.8%	16.4µM*	i	-13.4%	3.8%	14.6µM*
O=C(N/N=C/c1cc([N+](=O)[O-])cc([N+](=O)[O-])c1O)C(O)(c1ccccc1)c1ccccc1	-4.8%	35.6%	i	51.2%	-8.6%	4.1%
CCOC(=O)c1cnc(Nc2nc3ccccc3o2)nc1CSc1nnc(C)s1	-21.0%	3.26µM*	i	-7.2%	1.7%	2.59µM*
CC1CCN(c2nc3ccc(C(=O)N4CCN(Cc5ccc6c(c5)OCO6)CC4)cc3s2)CC1	-24.5%	u	i	22.9%	-13.8%	u
CCSC1(SCC)N=C(N)C2(C#N)C(c3ccc(F)cc3)C12C#N (stereo not given)	-72.7%	u	u	u	u	20.6µM*
COCCNC(=O)/C(C#N)=C/c1ccc(C)o1	-5.8%	3.2%	i	24.8%	-3.2%	-3.3%
Cc1ccc(OCCSc2nc3ccccc3n2CC(=O)O)cc1C	55.2%	7.4%	i	u	35.2%	1.3%
C=CCOc1ccccc1CN(C(=O)CCl)c1ccc2c(c1)OCO2	-70.8%	18.4µM*	x	u	u	10.3µM*
Fc1ccc2c(-c3cccc(C(F)(F)F)c3)c(-c3ccccc3)ncc2c1	-22.5%	u	u	u	u	14.6µM*
SMILES	HepG2 viability	TDP1 cell CPT	ATXN viability	ATXN2 expr inh	TGFb SMAD3 inh	TDP1 cell noCPT
C=CCOc1c(Br)cc(/C=N/n2c(CC)n[nH]c2=S)cc1Br	-53.3%	u	i	-8.8%	u	u
Cc1ccc(S(=O)(=O)N(CC(=O)Nc2cccc(C(F)(F)F)c2)C(=O)N2CCN(C)CC2)cc1	3.9%	0.1%	u	-3.0%	35.8%	1.1%
C[C@H](CO)N1C[C@H](C)[C@@H](CN(C)C(=O)Nc2ccc(C(F)(F)F)cc2)Oc2c(NC(=O)c3ccncc3)cccc2C1=O	1.4%	14.9%	i	1.2%	8.0%	-26.2%
O=C(NC1CCCC1)C(c1ccccc1)n1c(Cc2cc(F)cc(F)c2)nc2ccccc21 (stereo not given)	x	18.4µM*	x	x	x	u
Cc1ccc(-c2nc(NCc3ccc(F)cc3)n(S(C)(=O)=O)n2)cc1	-2.9%	-2.6%	i	38.8%	-6.6%	u
COc1cccc(C(=O)Nc2cc(S(=O)(=O)N3CCOCC3)ccc2N2CCOCC2)c1	-2.2%	-4.5%	i	-3.8%	-2.0%	-6.0%
O=C(CCS(=O)(=O)c1cc(Br)cc2c1N(C(=O)C1CC1)CC2)N1CCN(c2cccc(C(F)(F)F)c2)CC1	-20.9%	16.4µM*	i	-19.0%	u	18.4µM*
COc1cc2c(cc1OC)C(C)N(C(=O)c1cc3n(n1)C(C(F)(F)F)CC(c1ccco1)N3)CC2 (stereo not given)	-9.3%	u	i	-3.7%	u	u
CC(=O)Nc1ccc(S(=O)(=O)Nc2cccn(Cc3ccc(C)cc3)c2=O)cc1	-12.7%	u	i	-6.5%	-2.5%	u
O=C(CCCCCn1nnc2ccccc2c1=O)Nc1ccccc1Cl	-2.7%	12.0%	i	21.3%	-19.5%	-16.1%
CCC(C(=O)NC1CCCC1)N(C(=O)Cn1nnc(-c2ccc(OC)c(OC)c2)n1)C1CCCCC1 (stereo not given)	-2.4%	13µM*	u	-4.6%	5.0%	u
COc1ccc(C(C#N)CC(=O)c2ccc(OC)c(OCc3ccccc3)c2)cc1OC (stereo not given)	-13.8%	14.6µM*	u	x	-0.4%	20.6µM*
CCCn1cc(S(=O)(=O)c2cc(C)ccc2C)c(=O)c2cc(F)c(N3CCCCCC3)cc21	-0.7%	u	x	x	-0.5%	-83.8%
COc1ccc2[nH]cc(C(=O)NCCc3ccccc3)c(=O)c2c1	-3.1%	-26.3%	i	6.9%	-10.0%	18.4µM*
Cc1ccc(S(=O)(=O)NC(=O)c2cc(C)n(-c3ccc(N(C)C)cc3)c2C)cc1	-9.7%	4.9%	i	x	-4.5%	0.5%
COc1ccc2[nH]c3c(c2c1)CCN1C(=O)C(CC(=O)NCCN2CCOCC2)C[C@H](C(=O)N(C(C)C)C(C)C)[C@@]31C (stereo not given in full)	-30.2%	u	i	2.2%	u	-19.9%
